ANO1 block: inhibitors of mouse TMEM16A calcium-activated chloride channel; Q8BHY3; HEK293 TMEM16A/YFP iodide influx fluorescence, ionomycin; normalized B-score (activity score, 25-100; higher = stronger inhibition) at 10 µM; 1.2% of 310,000 active;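 active = ratio plate-corrected score three or more library SD toward inhibition, starting fluorescence score within five deviations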;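 note: score derived from kinetic fluorescence span divided by baseline fluorescence per well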
MEKK2 mut-MEK5: signal of MEK5 binding to mutant human MEKK2 PB1 domain; bead flow cytometry, Alexa488-MEK5 binding to MEKK2 mutant; percent response, % at 10 µM; 0.35% of 290,000 active; AID 1530; in the data active = percent response above about 24%, passing the limit was not always enough
NTR1 ag: activates human neurotensin receptor 1; AID 493036; activation, % at 20 µM; NTR1-U2OS beta-arrestin-GFP spot imaging, agonist mode; 0.17% of 330,000 active;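 active = activation at or above 40% of the spot to cytoplasm intensity ratio, with at least 20 cells analyzed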
Target sequence (P30989 whole entry, looked up): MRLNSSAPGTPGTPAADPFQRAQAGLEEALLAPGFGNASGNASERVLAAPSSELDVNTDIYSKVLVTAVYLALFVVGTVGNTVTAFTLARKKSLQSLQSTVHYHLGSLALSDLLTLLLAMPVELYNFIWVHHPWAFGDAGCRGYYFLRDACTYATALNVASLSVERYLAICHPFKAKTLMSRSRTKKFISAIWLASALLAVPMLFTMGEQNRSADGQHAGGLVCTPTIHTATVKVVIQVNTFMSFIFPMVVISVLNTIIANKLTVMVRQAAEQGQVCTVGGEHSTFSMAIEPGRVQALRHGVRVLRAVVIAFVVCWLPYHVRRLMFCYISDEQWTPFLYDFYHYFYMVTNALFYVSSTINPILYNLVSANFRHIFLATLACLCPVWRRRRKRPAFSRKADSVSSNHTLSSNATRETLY
MEKK2wt PB1 HTS: raises or lowers MEK5 binding to wildtype human MEKK2 PB1 domain; Q9Y2U5; 1.1% of 290,000 active; bead flow cytometry, Alexa488-MEK5 binding to MEKK2 WT; actives lie on both sides; binding response (% of control), % at 10 µM; in the data active = binding response below about 67% or above about 130%
TMEM16A act: activators or potentiators of mouse TMEM16A chloride channel; B-score at 10 µM; AID 623877; Q8BHY3; 0.3% of 340,000 active; HEK293 TMEM16A/YFP-H148Q/I152L, iodide quench fluorescence; hits give low values;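 active = fluorescence-ratio B-score plate-corrected deviation score at least 3 library SD below zero, with starting fluorescence score within 5 deviations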;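 note: channel opened by trigger with iodide after compound preincubation; score built on the fluorescence ratio of max minus min over baseline; more negative score means more quench and so TMEM16A activation or potentiation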
MEKK3 PB1 HTS: raises or lowers MEK5 binding to the human MEKK3 PB1 domain. Q99759. bead-based flow cytometry, Alexa488-MEK5 binding to MEKK3; actives lie on both sides; 0 = blocked by unlabeled MEK5, 100 = vehicle. binding response (% of control), % at 10 µM. 1.4% of 290,000 active. AID 1529;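 active = binding response more than 3 SD above or below the average of its plate-row segment, actives on both sides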;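 note: Alexa488 bead fluorescence after subtracting the streptavidin-only scavenger bead signal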
Large screens that a line does not name were inactive; ! = a repeat was not active; [ ] = remark or other dose. Rows were chosen to be rich in hits. Some 3.4% of all compounds tested hit in one or more screens of this group.

N/C(=N\OC(=O)COc1ccc(Cl)cc1Br)c1ccncc1	TMEM16A act -39.1 (no result: ANO1 block, NTR1 ag)
COc1cccc(OC)c1OCCCOc1ccc([N+](=O)[O-])cc1Cl	ANO1 block 100
COc1ccc(CN2C(=O)c3ccccc3C(/C=N\OCc3ccc(F)cc3)C2=O)cc1 (centres undefined)	ANO1 block 25
Cc1cc(C)nc(N2CCC(C(=O)NCc3ccccc3)CC2)n1	none
O=C(Nc1ccccc1N1CCN(c2ccc(F)cc2)CC1)C12CC3CC(CC(C3)C1)C2	none
O=C(NN1C(=O)/C(=C\c2ccc(O)c([N+](=O)[O-])c2)SC1=S)c1ccccc1Cl	TMEM16A act -5.5
Cc1nnc(SCC2=C(C(=O)O)N3C(=O)[C@@H](NC(=O)Cn4cnnn4)[C@H]3SC2)s1	ANO1 block 100!
Cc1[nH]c2ccccc2c1/C=C/C(=O)c1ccccc1	MEKK2 mut-MEK5 180, MEKK2wt PB1 HTS 16, MEKK3 PB1 HTS 150
C=CCn1c(-c2ccc(OC)cc2)csc1=Nc1c(C)n(C)n(-c2ccccc2)c1=O	none
CS(=O)(=O)C1=NSC2=NC(=O)/C(=C\c3ccc(-c4ccccc4)o3)C(=N)N21	none (no result: NTR1 ag, TMEM16A act)
Cc1ccc(S(=O)(=O)N2CCC(NC(=O)c3cccc(C)c3)CC2)cc1	TMEM16A act -7.1
S=C(NCCC(c1ccccc1)c1ccccc1)Nc1ccc(Cl)cc1	ANO1 block 100
O=C(O)C(Cc1ccccc1)N1C(=O)/C(=C/c2cccc3ccccc23)SC1=S (centres undefined)	ANO1 block 100 (no result: NTR1 ag, TMEM16A act)
COc1ccccc1NS(=O)(=O)c1cc([N+](=O)[O-])ccc1N/N=C/c1c[nH]c2ccccc12	MEKK2wt PB1 HTS -1.0
O=C(Nc1cccc(-n2cccn2)c1)C1CCCN(Cc2cc3ccccc3[nH]2)C1 (centres undefined)	MEKK2 mut-MEK5 24, MEKK2wt PB1 HTS 139 (no result: ANO1 block)
Cc1ccc(Cn2c(=N)n(CC(=O)c3ccccc3)c3ccccc32)cc1	ANO1 block 25
CCCOc1ccc(-c2c(C(=O)N/N=C/c3ccncc3)nnn2-c2nonc2N)cc1	TMEM16A act -6.8
Cn1/c(=N/N=C/c2ccc(N3CCOCC3)cc2)sc2ccccc21	none
O=C(NNc1ccc(O)cc1)c1ccc(Br)cc1	none
C=CCNC(=O)c1ccc(CNS(=O)(=O)c2ccc(NC(C)=O)cc2)cc1	none
Cc1nnc2c(-c3ccccc3)nc3ccccc3n12	TMEM16A act -16
O=C1/C(=C/c2ccccc2)CCCc2ccccc21	none
CC(C)C[C@H](NC(=O)c1nc[nH]c1C(=O)N[C@@H](CC(C)C)C(=O)OC(C)(C)C)C(=O)OCc1ccccc1	none (no result: TMEM16A act)
O=C(Cc1c(Cl)cccc1Cl)NC1=NCCS1	none
CN(N=O)c1ccc(CC2CCc3ccccc32)cc1 (centres undefined)	none (no result: ANO1 block, MEKK2 mut-MEK5, NTR1 ag, MEKK2wt PB1 HTS, MEKK3 PB1 HTS)
COc1ccccc1C(CCN(Cc1ccccc1)C(C)=O)c1ccco1 (centres undefined)	TMEM16A act -9.1
CC(=O)c1cn(C2OC(CO)C3OC(C)(C)OC32)c(=O)n(C)c1=O (centres undefined)	none (no result: MEKK2 mut-MEK5, MEKK2wt PB1 HTS, MEKK3 PB1 HTS)
O=C(Cc1ccccc1F)Nc1nc(-c2cccs2)cs1	ANO1 block 25
Cc1nc2c(-c3ccc(F)cc3)c(C)nn2c(C)c1CCC(=O)N1CCC(Cc2ccccc2)CC1	none
CCOc1ccc(S(=O)(=O)N2CCC(C(=O)N3CCc4ccccc4C3)CC2)cc1	none
O=C(NCc1cccnc1)/C(=C\c1ccc(-c2ccc(Cl)c(Cl)c2)o1)S(=O)(=O)c1ccccc1	TMEM16A act -6.1 (no result: NTR1 ag)
O=C(c1cc(C2CC2)nc2ccccc12)N1N=C(C(F)F)CC1(O)C(F)F (centres undefined)	none
CN(C)CCCN(C(=O)c1ccc(C(=O)c2ccccc2)cc1)c1nc2cc3c(cc2s1)OCO3	MEKK2 mut-MEK5 38.0, MEKK2wt PB1 HTS 170.0
O=C(C1CCN(Cc2ccc(Cl)cc2)CC1)N1CCN(C(c2ccccc2)c2ccccc2)CC1	MEKK2wt PB1 HTS 145.0
O=C(CSCC(=O)N1CCCCC1)Nc1nc(-c2cccs2)cs1	ANO1 block 25
CCCCNC(=O)COC(=O)CCC(=O)c1ccc(F)cc1	none
CC(C)Cc1ccc(CN2CCCC(NC(=O)CCN3CCCO3)C2)cc1 (centres undefined)	MEKK2wt PB1 HTS 134.0
CCOc1ccc(S(=O)(=O)N2CC(=O)Nc3ccccc32)cc1	none
COc1cc2c(cc1NC(=O)CN1C(=O)NC3(CCc4ccccc43)C1=O)oc1ccccc12 (centres undefined)	MEKK2wt PB1 HTS 10
COc1ccc(-n2cc(C(=O)c3cc(Cl)ccc3O)cc(C#N)c2=O)cc1	none
CS(=O)(=O)c1ccc(C(=O)OCc2nnc(-c3ccccc3)o2)cc1[N+](=O)[O-]	TMEM16A act -46 (no result: ANO1 block, NTR1 ag)
CCN1/C(=C\C=C(C(C)=O)C(C)=O)Sc2ccccc21	TMEM16A act -5.6
O=C1C2C3C=CC(C3)C2C(=O)N1CCCCCCN1C(=O)C2C3C=CC(C3)C2C1=O (centres undefined)	none
CC1(C)OC(=O)C(=Cc2ccc(-c3ccc(S(N)(=O)=O)cc3)o2)C(=O)O1	MEKK2wt PB1 HTS 2.0[inhibitor], TMEM16A act -6.2, MEKK3 PB1 HTS 2.0[inhibitor]
Cc1cc[n+](-c2[nH]c(=O)sc2/C=N/N=C(\[O-])c2ccccc2)cc1C	TMEM16A act -5.6 (no result: ANO1 block, NTR1 ag)
Cc1ccc(S(=O)(=O)c2c(C)nn(C(C)(C)C)c2OC(=O)C2CCCC2)cc1	ANO1 block 25
Cc1ccc(N(CC(=O)NCc2ccc3c(c2)OCO3)C(=O)CCC(=O)Nc2ccccn2)cc1	none
CC(C)(C)n1nnnc1C(c1ccc(F)cc1)N(Cc1ccc(F)cc1)Cc1ccco1 (centres undefined)	TMEM16A act -5.1
Cc1ccc(C(=O)N/C(=C\c2ccc(-c3ccccc3[N+](=O)[O-])o2)C(=O)NCCN(C)C)cc1	none
NS(=O)(=O)c1ccc(O)c(NC(=O)c2ccc([N+](=O)[O-])cc2)c1	none
CC1CCCN(CCCNC(=O)c2cc3c(s2)-c2ccccc2OC3)C1 (centres undefined)	none
COc1ccc(C(=O)Nc2cccc(-c3ccc4nncn4n3)c2)cc1OC	TMEM16A act -6.9
CCOC(=O)Cc1csc(NC(=O)c2ccc(Br)cc2)n1	none
CCn1c(NC(=O)C(C)C)c(-c2ccccc2)c(=O)c2ccccc21	none
CCOc1ccc(C2/C(=C(/O)c3ccc4c(c3)CC(C)O4)C(=O)C(=O)N2CCCn2ccnc2)cc1OCC (centres undefined)	none
O=S(=O)(Nc1ncnc2sc3c(c12)CCC3)c1ccc(Cl)s1	ANO1 block 25
COCCNC(=O)CNC(=S)N(CCCN1CCOCC1)Cc1cccs1	none
CC1=NN(c2ccccc2)C(=O)/C1=C\C=C1/N(C)c2ccccc2C1(C)C	none
C=CCn1c(SCC(=O)Nc2cc3oc4ccccc4c3cc2OC)nnc1-c1cnccn1	MEKK2wt PB1 HTS 140.0
CCC(C)(C)n1nnnc1C(c1ccncc1)N1CCN(c2cccc(OC)c2)CC1 (centres undefined)	none
O=[N+]([O-])c1ccc(NC(=S)NCCc2ccc(F)cc2)cc1	ANO1 block 100, TMEM16A act -4.87
COC(=O)c1cc(-c2ccccc2)sc1NC(=O)c1cc(C)on1	none (no result: ANO1 block, NTR1 ag, TMEM16A act)
Brc1cc2c(cc1CSc1ncccn1)OCO2	none

Assay outcomes from PubChem.
